An excerpt weighted towards active compounds, which were near 27% of everything screened.
CYP2C19 inhib = inhibitors of human CYP2C19; inhibition, % at 5 µM; P33261; 96,000 compounds, 21% hits; CYP2C19 Supersomes, luciferin-H EGE luminescence, 30 min;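 active = CYP2C19 inhibition above a set limit at 5 µM in the primary screen, cut at about 50% in these data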;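 also: plate controls were negative control wells for no effect and 2.5 mM tranylcypromine positive control for full effect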
CYP2C19 activ = increases human CYP2C19 enzyme activity; P33261; activation factor at 5 µM; recombinant CYP2C19, luciferin-H EGE luminescence; active compounds read high; 0 = fully inhibited enzyme, 1 = untreated enzyme; 96,000 tested, under 10 active; AID 1025;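 active = activation factor of at least 2 at 5 µM in the primary screen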;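 also: 0 = wells with 2.5 mM tranylcypromine and 1 = vehicle-only wells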
CYP2C9 inhib = human CYP2C9 inhibition | P11712 | inhibition, % at 5 µM | CYP2C9 Supersomes, luciferin-H conversion, luminescence | 96,000 compounds, 20% hits | AID 777;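 active = blocking of liver enzyme CYP2C9 beyond about 50% at 5 µM, limit read from the data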
Cav3 T inh = blocks human Cav3.2 T-type calcium channel; Cav3.2-expressing cells, Fluo-4 calcium fluorescence FDSS; active compounds read low; B-score at 10 µM; 100,000 compounds, 4% hits;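 active = single-dose well whose peak fluorescence ratio is a statistical outlier from its plate by either plate-standardised score or position-corrected B-score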
CYP2C9 activ = CYP2C9 (human) activation; P11712; recombinant CYP2C9, luciferin-H conversion, luminescence; active compounds read high; factor 1 = untreated enzyme, 0 = blocked; activation factor at 5 µM; 96,000 compounds, 1.4% hits; AID 1024;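 active = activation factor of 2 or more for CYP2C9 at a 5 µM dose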;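 also: 0 = sulfaphenazole-blocked wells and 1 = vehicle-only wells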
* hit, by the source's call; . = not tested or not shown.

SMILES	CYP2C19 inhib	CYP2C19 activ	CYP2C9 inhib	Cav3 T inh	CYP2C9 activ
CCOC(=O)c1cc2sccc2n1CC(=O)Nc1ccc2c(c1)OCCO2	-5.8	1.1	18.0	-0.0546	0.8
CC1Cc2ccccc2N1C(=O)CSc1nc(N)cc(=O)[nH]1 (stereo not drawn)	1.4	1	11.5	-0.258	0.9
Cc1c(NC(=O)CCC(=O)N2CCCCC2)c(=O)n(-c2ccccc2)n1C	4.6	1	10.1	.	0.9
CC1CCN(C(c2ccc(N(C)C)cc2)c2nnnn2Cc2ccccc2)CC1 (stereo not drawn)	34.2	0.7	6.1	0.344	0.9
CCOc1ccccc1Nc1nnc(Cc2ccccc2Cl)c(=O)[nH]1	28.0	0.7	40.3	0.53	0.6
Fc1ccc(CSc2nncn2NCc2ccc3c(c2)OCO3)cc1	92.9*	0.1	82.7*	.	0.2
COc1nc(OC/C(N)=N/O)nc(N2CCOCC2)n1	0.5	1	11.3	0.141	0.9
CN(C)S(=O)(=O)c1ccc(C(=O)Nc2cccnc2)cc1	12.0	0.9	27.2	0.108	0.7
O=S(=O)(c1ccc(Cl)cc1)N1CCCC1c1nc2ccccc2s1 (stereo not drawn)	37.5	0.6	45.1	-4.51*	0.5
CCC(Sc1nc2c(c(=O)[nH]1)CCC2)C(=O)Nc1cccc(OC)c1 (stereo not drawn)	23.2	0.8	62.4*	-0.00208	0.4
CCOC(=O)CC(=O)CSc1ncnc2c1oc1ccccc12	43.8	0.6	39.3	.	0.6
O=C(CS(=O)CC(=O)N(CC(=O)NC1CCCC1)C1CCCC1)Nc1ccc(F)cc1 (stereo not drawn)	-14.2	1.1	0.4	0.213	1
CCOC(=O)c1c(NC(=O)c2ccc(C)cc2)sc2c1CC(C)(C)OC2	-5.3	1.1	17.7	-0.285	0.8
CCOC(=O)c1c(C)nc2ccccc2c1C	37.0	0.6	5.0	-0.0992	0.9
Nc1nc(CSc2nnnn2-c2ccc(F)c(Cl)c2)nc(N2CCOCC2)n1	.	.	.	1.02	.
CC(=O)Nc1nonc1-c1nc2ccccc2n1CC1CC1	19.2	0.8	39.8	-0.353	0.6
CCOC(=O)N1CCN(C(=O)CCNS(=O)(=O)c2cc(Br)cnc2N)CC1	6.8	0.9	-10.9	-0.0685	1.1
CCOC(=O)C(CSCC(=O)c1ccc(Cl)cc1)NC(=O)OC(C)(C)C (stereo not drawn)	59.6*	0.4	27.8	.	0.7
CCOC(=O)c1cnc(C(C)(C)C)[nH]c1=O	.	.	.	0.342	.
COc1ccccc1NC(=O)c1ccc(Br)o1	33.2	0.7	-137.6	0.91	2.4*
Cc1ccc(NC2=NCC(=O)N2Cc2ccc3c(c2)OCO3)cc1	88.3*	0.1	86.3*	-0.674	0.1
COc1ccc(C)cc1-n1nnnc1SCC1CCCO1 (stereo not drawn)	98.3*	0	55.3*	0.471	0.4
CC(C)C(=O)NC(c1ccco1)c1c(O)ccc2ccccc12 (stereo not drawn)	26.0	0.7	65.5*	-0.705	0.3
COc1ccccc1N(CC(=O)NCc1ccccc1)C(=O)CCC(=O)Nc1cc(C)ccn1	.	.	.	-0.189	.
CCN1C(=O)/C(=C2\C=Cc3ccccc3N2CC)SC1=S	54.6*	0.5	13.2	0.363	0.9
SMILES	CYP2C19 inhib	CYP2C19 activ	CYP2C9 inhib	Cav3 T inh	CYP2C9 activ
CCOC(=O)C1=C(NC(=O)c2ccc(Br)o2)Nc2ccccc2N=C1	13.0	0.9	60.0*	0.383	0.4
CCn1c(SC(C)C)nnc1-c1c[nH]c2ccccc12	80.8*	0.2	9.3	-0.25	0.9
CCn1c(-c2ccccc2Cl)nn(CC(=O)Nc2ccccc2C)c1=S	51.4*	0.5	-0.8	0.821	1
CC1(C)CC(=O)C2=C(C1)OC(N)=C(C#N)C21CCN(Cc2ccccc2)CC1	73.0*	0.3	74.1*	-1.07	0.3
Cc1cccc(C(C)(C)C)c1OCCCCN1CCCC1	1.6	1	-5.0	0.332	1.1
CCOc1ccc(N2CC(C(=O)Nc3ccc(F)cc3F)CC2=O)cc1 (stereo not drawn)	-0.8	1	11.6	-1.3	0.9
O=c1oc2cc(Cl)ccc2n1CSc1nc2ccccc2s1	73.7*	0.3	66.6*	-3.77	0.3
COc1cc(CN(C)CCc2ccccc2)ccc1OCc1ccccc1	13.8	0.9	12.5	-1.32	0.9
Cc1cc(C(=O)Nc2ccc(S(=O)(=O)Nc3nccs3)cc2)c(C)o1	-11.5	1.1	26.3	-0.0704	0.7
C#CCNC(=O)C1=C[C@H](C)[C@@H](CCCO)[C@H](OCC)O1	.	.	.	0.0673	.
O=c1c2ccccc2nnn1CSc1ccc2c(c1)OCCO2	94.4*	0.1	54.7*	-2.48	0.5
Cc1cc(Cl)ccc1Oc1nccc(N(C)C)c1C#N	23.8	0.8	61.4*	-0.104	0.4
CC(C)(C)NC(=O)CN(Cc1cccs1)C(=O)CCC(=O)Nc1nccs1	8.8	0.9	15.0	0.0576	0.8
N/C(=N\OS(=O)(=O)c1ccc(Cl)cc1)c1ccncc1	68.2*	0.3	80.8*	0.261	0.2
COn1c(C)c(C(C)=O)c2c3nonc3ccc21	61.2*	0.4	50.5*	0.00124	0.5
CC1CC(=O)N(CC(=O)Nc2ccc3c(c2)OCO3)c2ccccc2S1 (stereo not drawn)	43.5	0.6	28.1	0.0126	0.7
CCOc1c(OC)cccc1C1CC(=O)Nc2cc(OC)c(OC)cc21 (stereo not drawn)	.	.	.	0.414	.
COc1ccc(C(=O)Nc2oc(-c3ccccc3)c(-c3ccccc3)c2C#N)cc1OC	23.5	0.8	73.7*	-2.9	0.3
Cn1cnnc1SCC(=O)c1cc2ccccc2oc1=O	0.5	1	15.0	-0.0999	0.8
Cc1cc(C)c(NC2=NS(=O)(=O)c3ccccc32)c(C)c1	-7.6	1.1	2.7	0.0247	1
CCC1(CC)C(=O)C2=C3C1[C@H](C(=O)OC)CC(C(=O)OC)C[C@H]3[C@H]1C(=O)N(c3ccccc3)C(=O)[C@H]1[C@H]2C (stereo partly drawn)	.	.	.	-0.251	.
S=C(NCc1ccccn1)Nc1ccc(Cl)c(Cl)c1	50.6*	0.5	24.8	.	0.8
CCOC(=O)Cc1nnc(NC(=O)COc2ccc(F)cc2)s1	-0.3	1	21.1	0.389	0.8
N/C(=N\OC(=O)c1cc(Cl)ccc1Cl)c1cccnc1	72.1*	0.3	34.5	1.2	0.7
Cc1ccc(OC(F)F)c(NC(=O)Nc2cccc(C(F)(F)F)c2)c1	12.1	0.9	14.6	0.0551	0.9
N#Cc1nc(-c2ccccc2Cl)oc1N1CCCCC1	85.6*	0.1	81.4*	.	0.2
Cc1ccc(C(=O)NN2CCOCC2)cc1	4.7	1	41.1	0.275	0.6
COc1ccc(NC(=O)CN2CCN(c3ccccc3Cl)CC2)cc1	.	.	.	-2.34	.
CCc1ccc(C(=O)N2CCC(c3nc4ccccc4s3)CC2)cc1	38.9	0.6	76.4*	-2.83	0.2

Screening data (PubChem BioAssay)
